Values joined by “and” are separate entries in the source; they are usually repeats but may differ in a detail not shown here. Equal values may be shown once. Inconclusive results are not listed. For some of these results: Potency and affinity values are given separately. Active and inactive are the calls of the source. Unless noted, how the calls were made is not given here.

In test [1] the target is ATP-dependent translocase ABCB1 (Homo sapiens) (UniProt P08183). Kind of test: MDR1 (ABCB1) efflux transporter inhibition, cell-based (AID 377; in the data active means fluorescence slope change above about 50%). The conditions noted are these: MDR1-expressing cells, fluorescent substrate accumulation slope; stronger effect = higher value; concentration not given here.
A short description of test [2]: polyglutamine-triggered caspase-3 activation inhibitors, cell-based (AID 1583). The conditions noted are these: polyglutamine-induced caspase-3 activation, cell assay; stronger effect = higher value;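 tested at 10 µM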.
A short description of test [3]: rescue of polyQ-huntingtin neuronal dysfunction in worms, whole organism, C. elegans mechanosensory neurons, N-terminal huntingtin (AID 1599). The conditions noted are these: touch response, stronger effect = higher value.
Test [4] can be described thus: enhancers of glutamate uptake in motor neurons, MN-1 cell line (AID 1612).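 Further: tested at 1 µM final; 0% = mean of DMSO vehicle wells on each plate; positive means more glutamate uptake than control and negative means less.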 The conditions noted are these: MN-1 motor neuron cells, stronger effect = higher value.
Test [5] can be described thus: suppressors of polyglutamine aggregation in yeast, 75Q-TubH (AID 1616). The conditions noted are these: S. cerevisiae 75Q-TubH polyglutamine aggregation suppression; stronger effect = higher value.
The subject of test [6] is Aerobactin synthetase IucA (Klebsiella pneumoniae, hypervirulent). The experiment in a line: IucA enzyme inhibition, biochemical, LOPAC library, absorbance readout (AID 1346212).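 Further: 100% = no compound wells and 0% = no enzyme wells.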 The conditions noted are these: IucA enzyme assay, absorbance (OD) readout; stronger effect = lower value;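 tested at 8 µM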.
The nature of test [7]: reducers of polyQ inclusions in PC12 cells, cell-based, NGF-treated PC12, GFPQ80 (AID 1614).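 Further: lower means fewer inclusions and 0 means no inclusions at all.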 The conditions noted are these: PC12 NGF-treated GFP-polyQ80 inclusion reduction.
A short description of test [8]: circadian clock period modulators, cell-based, LOPAC library, luminescence reporter (AID 2774).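 Further: values are relative to mean of DMSO wells on each plate.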 The conditions noted are these: circadian reporter cells, at 7 µM, actives lie on both sides.
Test [9] has as its system Hepatitis C virus NS3 helicase. The experiment in a line: HCV NS3 helicase inhibitors, primary screen, biochemical, fluorescence polarization, LOPAC1280 library (AID 687035; in the data active means inhibition above about 37%). The conditions noted are these: Purified HCV NS3 helicase, Cy5-dT15 ssDNA binding fluorescence polarization; stronger effect = higher value; concentration not given here.
Test [10] can be described thus: Cy5 fluorescence quenching or enhancement artefacts, artefact control for HCV NS3 helicase inhibitor project, biochemical, LOPAC1280 (AID 687037). The conditions noted are these: Cy5-DNA-NS3h complex fluorescence interference counterscreen.
Test [11] is described as follows: phospholipid biosynthesis inhibitors in animal cells, primary screen, cell-based, LOPAC library, screen 4 (AID 1347384). The conditions noted are these: phospholipid biosynthesis inhibition screen, at 10 µM.
The nature of test [12]: modulation of C. elegans fzo-1 (AID 1259413).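 Further: fzo-1 mutant C. elegans worms in liquid wells.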 The conditions noted are these: C. elegans fzo-1 modulator screen, mean read-out; stronger effect = higher value.
The nature of test [13]: Cy5 fluorescence interference with SSB-bound oligo, artefact control for HCV NS3 helicase inhibitor project, biochemical, NIH Clinical Collection, E. coli SSB (AID 743268).
Test [14] has as its system Hepatitis C virus NS3 helicase. Kind of test: HCV NS3 helicase inhibitors, primary screen, biochemical, fluorescence polarization, NIH Clinical Collection (AID 743270). The conditions noted are these: NS3 helicase binding to Cy5-dT15 DNA, stronger effect = higher value, concentration not given here.
For test [15], the system named is F380Y. Kind of test: modulators of BK channel variants, profiling panel, selectivity assay, cell-based, U2OS BacMam, thallium flux, beta subunits (AID 1259406;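 active means thallium flux through the channel raised or lowered by more than 3 SD from vehicle-only wells, actives on both sides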;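 further: initial slope of Thallos dye fluorescence rise after thallium is added; log ratio against the mean of 0.3% DMSO vehicle wells on the same plate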). The conditions noted are these: at 30 µM.
Test [16] has as its system F380Y/beta2Delta. The test is described as above. The conditions noted are these: at 30 µM.
In test [17] the test system is R275C. Described as above. The conditions noted are these: at 30 µM.
In test [18] the test system is R275C/beta1. Described as above. The conditions noted are these: at 30 µM.
Test [19] concerns R275C/beta2Delta. Described as above. The conditions noted are these: at 30 µM.
A short description of test [20]: hESC survival regulators, cell-based (AID 493140).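 Further: cells exposed to compounds for four days before counting.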 The conditions noted are these: human embryonic stem cell survival screen; stronger effect = higher value.

Chain of ATP-dependent translocase ABCB1 (Homo sapiens) (P08183 whole entry, looked up): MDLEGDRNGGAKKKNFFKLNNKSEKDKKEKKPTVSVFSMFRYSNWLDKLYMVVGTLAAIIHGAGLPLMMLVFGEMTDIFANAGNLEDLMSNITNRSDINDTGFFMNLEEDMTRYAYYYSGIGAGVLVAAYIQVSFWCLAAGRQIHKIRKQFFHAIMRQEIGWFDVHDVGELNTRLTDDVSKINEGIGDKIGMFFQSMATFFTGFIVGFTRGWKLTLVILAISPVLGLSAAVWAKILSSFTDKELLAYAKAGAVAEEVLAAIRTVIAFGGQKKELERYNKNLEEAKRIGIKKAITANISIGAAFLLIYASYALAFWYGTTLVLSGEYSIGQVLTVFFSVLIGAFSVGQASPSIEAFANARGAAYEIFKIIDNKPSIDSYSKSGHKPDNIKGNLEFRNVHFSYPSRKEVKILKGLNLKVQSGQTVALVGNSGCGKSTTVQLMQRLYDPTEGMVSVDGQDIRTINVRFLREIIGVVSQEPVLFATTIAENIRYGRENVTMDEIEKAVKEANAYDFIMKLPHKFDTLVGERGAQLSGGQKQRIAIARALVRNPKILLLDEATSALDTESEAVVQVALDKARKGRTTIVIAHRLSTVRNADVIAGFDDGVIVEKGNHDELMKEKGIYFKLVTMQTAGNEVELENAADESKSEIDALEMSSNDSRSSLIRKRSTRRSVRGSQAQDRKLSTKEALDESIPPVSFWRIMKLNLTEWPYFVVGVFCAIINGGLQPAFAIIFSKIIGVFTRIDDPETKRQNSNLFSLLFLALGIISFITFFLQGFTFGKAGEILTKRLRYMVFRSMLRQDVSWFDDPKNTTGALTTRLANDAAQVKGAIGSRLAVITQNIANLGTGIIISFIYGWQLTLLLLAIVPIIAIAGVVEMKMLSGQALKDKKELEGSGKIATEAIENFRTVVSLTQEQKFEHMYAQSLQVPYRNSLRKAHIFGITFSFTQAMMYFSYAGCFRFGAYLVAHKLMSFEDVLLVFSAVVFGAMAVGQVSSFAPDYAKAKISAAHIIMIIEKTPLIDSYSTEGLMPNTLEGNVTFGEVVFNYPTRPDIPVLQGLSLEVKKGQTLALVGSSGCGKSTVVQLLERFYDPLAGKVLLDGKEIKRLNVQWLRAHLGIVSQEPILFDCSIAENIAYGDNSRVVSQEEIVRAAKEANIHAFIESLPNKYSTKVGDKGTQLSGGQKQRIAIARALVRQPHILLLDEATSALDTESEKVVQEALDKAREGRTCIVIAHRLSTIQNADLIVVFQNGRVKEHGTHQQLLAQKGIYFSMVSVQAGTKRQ

Take `N[C@@H](Cc1ccc(N(CCCl)CCCl)cc1)C(=O)O`: the fluorescence slope change in test [1] is 94.7% (active). Further, the inhibition in [2] came out at 9.42%. The rescue above control in test [3] is -0.78. Further, in test [4], the glutamate uptake change is 15.9%. Further, in [5], the aggregation suppression score stood at 1.07. The remaining activity in test [6] is 104% (inactive).

As to `CC(CCc1ccccc1)NC(C)C(O)c1ccc(O)cc1` (stereo not given), the inhibition in [2] is 5.61%; in test [9], -5% (inactive). In test [3], the rescue above control is 1.38. Besides, the glutamate uptake change in test [4] was -2.97%. Besides, the inclusion score in test [7] was determined as 2. The aggregation suppression score in test [5] amounted to 1.46. In test [8], the period change is 0.06 h (inactive). Further, the fluorescence ratio (interference) in [10] was 0.9 (inactive). In addition, the remaining activity in [6] is 104% (inactive). Moreover, the outcome in [11] was inactive.

For `Clc1ccc(CO/N=C(\Cn2ccnc2)c2ccc(Cl)cc2Cl)c(Cl)c1`, the mean signal in [12] is 187 (inactive).

With `COc1ccc(C(CN(C)C)C2(O)CCCCC2)cc1` (stereo not given), the inhibition in test [9] was -1% (inactive); in test [14], -2.77% (inactive). For the same compound, in test [10], the fluorescence ratio (interference) is 1.1 (inactive). Further, in test [13], the fluorescence ratio was 1.07 (inactive). Besides, the mean signal in test [12] was 261 (inactive). For the same compound, the call in test [11] was inactive. For the same compound, the log fold change Tl+ flux in test [15] was 0.00861 (inactive); in test [16] it was -0.0103 (inactive); in [17] it was -0.109 (inactive); in test [18] it was 0.0103 (inactive); in [19], -0.0272 (inactive).

Consider `O=C(CCCN1CCC2(CC1)C(=O)NCN2c1ccccc1)c1ccc(F)cc1`, for which the fluorescence slope change in test [1] is 202% (active). Besides, in test [2], the inhibition is -14.9%. The same compound came in with a rescue above control in test [3] of 4.9. Also, the glutamate uptake change in [4] is -22.8%. This compound came in with an inclusion score in test [7] of 2. For the same compound, the aggregation suppression score in test [5] was 1.1. For the same compound, the period change in test [8] is 0.035 h (inactive). Moreover, the survival in [20] was 7.92 (inactive). Also, the fluorescence ratio (interference) in test [10] was 1 (inactive). Besides, the remaining activity in test [6] is 121% (inactive). The result in [11] was inactive.

`O=c1[nH]oc2c1CCNC2`: the inhibition was 9.73% in [2] and -5% (inactive) in test [9]. Besides, the rescue above control in test [3] was -2.56. For the same compound, the glutamate uptake change in [4] was determined as 5.07%. Also, in [7], the inclusion score turned out to be 2. Further, the aggregation suppression score in test [5] was determined as 1.43. Besides, in [8], the period change was 0.075 h (inactive). Also, the survival in test [20] was 19.5 (inactive). For the same compound, the fluorescence ratio (interference) in [10] is 1 (inactive). In addition, in test [6], the remaining activity was 100% (inactive). Besides, the call in test [11] was inactive.

As for `CN(C)[C@@H]1C(=O)C(C(N)=O)=C(O)[C@@]2(O)C(=O)C3=C(O)c4c(O)cccc4[C@@](C)(O)[C@H]3C[C@@H]12`, the fluorescence slope change in test [1] was 76.3% (active). Also, in test [2], the inhibition came to 61.6%. In test [3], this compound displayed a rescue above control of -1.89. Moreover, the glutamate uptake change in test [4] was 10.7%. In test [7], this compound registered an inclusion score of 0. Besides, the aggregation suppression score in [5] amounted to 0.769. Further, the survival in test [20] was 22.6 (inactive). Further, in test [12], the mean signal was 244 (inactive).

`CC(Cc1ccc(O)cc1)NCC(O)c1cc(O)cc(O)c1` (stereo not given): the fluorescence slope change in test [1] was 108% (active). The inhibition in test [2] is 7.8%; in test [9] it was -3% (inactive). Besides, in [3], the rescue above control is 3.16. For the same compound, the glutamate uptake change in [4] came out at 0.39%. In test [7], the inclusion score stood at 2. In [5], the aggregation suppression score is 1.23. For the same compound, the period change in test [8] is 0.005 h (inactive). For the same compound, in test [20], the survival was 36.6 (inactive). Moreover, the fluorescence ratio (interference) in test [10] was 1 (inactive). Moreover, the remaining activity in [6] was 91.6% (inactive). For the same compound, the compound was called inactive in test [11].

For the compound `CC(NC(C)(C)C)C(=O)c1cccc(Cl)c1` (stereo not given), the fluorescence slope change in test [1] was 106% (active). The period change in test [8] is 0.18 h (inactive). The survival in test [20] was 16.8 (inactive). In addition, the inhibition is -1% (inactive) in test [9]; -3.56% (inactive) and 3.56% (inactive) in [14]. Also, the fluorescence ratio (interference) in test [10] is 1 (inactive). Besides, the fluorescence ratio in test [13] is 1.04 (inactive) and 1.06 (inactive). For the same compound, the mean signal in test [12] is 264 (inactive). For the same compound, the remaining activity in test [6] was 118% (inactive). Also, the compound was called inactive in [11]. Further, the log fold change Tl+ flux is 0.0198 (inactive) and -0.0218 (inactive) in test [15]; -0.0525 (inactive) and 0.0137 (inactive) in test [16]; -0.059 (inactive) and 0.00561 (inactive) in [17]; -0.0389 (inactive) and 0.036 (inactive) in test [18]; -0.014 (inactive) and 0.0171 (inactive) in [19].

The values above are taken from PubChem BioAssay.
